This is an account of results in PubChem BioAssay.

Activity calls are given as the source filed them.

Assay [1] in a line: optical density shifts of acrAB sulA E. coli – strain DRC41, OD650, 48 h, E. coli filamentation inducer project, primary screen (AID 1152).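 Note: E. coli MC1000 strain DRC41 lacking acrAB efflux pump and sulA.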 As to conditions: higher = more signal, called active from +8 up or from −8 down.
Assay [2] is described as follows: probe aLefty1 binding on compound microarray – biochemical, small-molecule microarray, 635/667 nm fluorescence, primary screen (AID 1153).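 Note: score merges spot fluorescence with signal-to-noise ratio from the scanned slide images.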 As to conditions: higher = more signal.
Assay [3] is described as follows: plasmodial surface anion channel blockers, osmotic lysis – cell-based, P. falciparum Indochina, OD700, 1 h, primary screen (AID 1154). The conditions noted are these: P. falciparum Indochina infected RBC osmotic lysis, higher = more signal, called active from +8 up or from −8 down.
Assay [4] can be described thus: plasmodial surface anion channel blockers, osmotic lysis – cell-based, P. falciparum Indochina, OD700, 2 h, primary screen (AID 1155).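 Note: lysis reports solute entry through the parasite surface anion channel PSAC.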 As to conditions: P. falciparum Indochina infected erythrocytes, higher = more signal, called active from +8 up or from −8 down.
The nature of assay [5]: changes in parasitized red cell lysis, either direction – P. falciparum Indochina, OD700, 3 h, PSAC antagonist project, primary screen (AID 1156). The conditions noted are these: P. falciparum-infected erythrocytes, osmotic lysis, higher = more signal, called active from +8 up or from −8 down.
The nature of assay [6]: plasmodial surface anion channel blockers, osmotic lysis – cell-based, P. falciparum Indochina, OD700, 18 h, primary screen (AID 1157). As to conditions: P. falciparum Indochina infected erythrocytes, osmotic lysis OD700, 18 h; higher = more signal, called active from +8 up or from −8 down.
A short description of assay [7]: S6 kinase pathway phospho-S6 level changes – cell-based, A549, cytoblot, luminescence, serum-stimulated, primary screen (AID 1158).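 Note: serum-stimulated A549 lung adenocarcinoma cells; signal is phosphorylated S6 detected by cytoblot immunostaining with HRP secondary.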 The conditions noted are these: 5 h, higher = more signal.
Assay [8] has as its target NADPH oxidase 2 (Homo sapiens) (UniProt P04839). The experiment in a line: compounds shifting NOX2 Amplex Red fluorescence – cell-based, HEK293-NOX2, PMA-stimulated, NOX inhibitor project, primary screen (AID 1159). Note: test concentration not given here. As to conditions: 45 min, higher = more signal, called active from +8 up or from −8 down.
Assay [9] concerns the target NADPH oxidase 4 (Homo sapiens) (UniProt Q9NPH5). Description: compounds shifting NOX4 Amplex Red fluorescence – cell-based, HEK293-NOX4, tetracycline-induced, NOX inhibitor project, primary screen (AID 1160). The conditions noted are these: HEK293-NOX4, Amplex Red H2O2 fluorescence, 45 min; higher = more signal, called active from +8 up or from −8 down.
For assay [10], the target named is NADPH oxidase 5 (Homo sapiens) (UniProt Q96PH1). The experiment in a line: compounds shifting NOX5 Amplex Red fluorescence – cell-based, HEK293-NOX5, NOX inhibitor project, primary screen (AID 1161). As to conditions: HEK293-NOX5, ionomycin, 45 min, higher = more signal.
NADPH oxidase 5 (Homo sapiens), sequence (Q96PH1 whole entry, looked up): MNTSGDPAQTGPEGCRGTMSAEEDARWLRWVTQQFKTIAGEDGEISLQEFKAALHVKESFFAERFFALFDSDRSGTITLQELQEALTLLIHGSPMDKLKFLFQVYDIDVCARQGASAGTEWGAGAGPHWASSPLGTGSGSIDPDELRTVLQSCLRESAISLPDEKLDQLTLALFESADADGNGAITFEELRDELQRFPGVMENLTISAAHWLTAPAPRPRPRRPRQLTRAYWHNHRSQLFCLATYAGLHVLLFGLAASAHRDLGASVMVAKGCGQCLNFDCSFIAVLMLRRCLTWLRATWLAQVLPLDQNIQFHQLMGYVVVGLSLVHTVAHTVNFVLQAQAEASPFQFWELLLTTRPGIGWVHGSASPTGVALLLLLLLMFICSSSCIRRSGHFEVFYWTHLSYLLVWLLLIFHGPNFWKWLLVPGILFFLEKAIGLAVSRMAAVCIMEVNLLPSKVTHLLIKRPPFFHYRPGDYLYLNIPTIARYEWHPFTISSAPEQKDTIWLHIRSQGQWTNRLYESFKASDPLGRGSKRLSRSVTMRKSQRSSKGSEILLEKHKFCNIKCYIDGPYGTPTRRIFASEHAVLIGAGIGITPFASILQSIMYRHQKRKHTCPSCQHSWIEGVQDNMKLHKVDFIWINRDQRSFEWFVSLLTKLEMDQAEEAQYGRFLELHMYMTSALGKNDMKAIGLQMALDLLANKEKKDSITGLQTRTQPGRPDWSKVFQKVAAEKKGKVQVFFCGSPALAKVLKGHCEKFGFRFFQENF
A short description of assay [11]: compound effects on lung adenocarcinoma cell viability – A549, calcein-AM fluorescence, 48 h, basal, profiling panel (AID 1162). Note: test concentration not given here. The conditions noted are these: higher = more signal.
Assay [12] is described as follows: compound effects on differentiated 3T3-L1 adipocyte viability – cell-based, 3T3-L1 adipocytes, calcein-AM fluorescence, 48 h, basal, profiling panel (AID 1163). Note: test concentration not given here. As to conditions: 3T3-L1 adipocytes viability, higher = more signal.
Assay [13] in a line: compound effects on hepatocellular carcinoma cell viability – HepG2, calcein-AM fluorescence, 48 h, basal, profiling panel (AID 1164). Note: test concentration not given here. The conditions noted are these: higher = more signal.
Assay [14] in a line: compound effects on multiple myeloma cell viability – MM1S, calcein-AM fluorescence, 48 h, basal, profiling panel (AID 1165). Note: test concentration not given here. As to conditions: higher = more signal.
Assay [15] in a line: calcein-AM signal in unstimulated myeloma cells – cell-based, calcein-AM fluorescence, 48 h, PK04 Diversity Set, profiling panel (AID 1166).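 Note: cells grown under basal conditions without added stimulus; test concentration not given here.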 As to conditions: RPMI8226 myeloma viability, higher = more signal.
The nature of assay [16]: JC-1 mitochondrial signal, unstimulated HepG2 cells – cell-based, JC-1 fluorescence, 24 h, 100 nL compound, profiling panel (AID 1167). Note: test concentration not given here. The conditions noted are these: HepG2 mitochondrial potential, higher = more signal.
Assay [17] can be described thus: JC-1 mitochondrial signal, unstimulated adipocytes – cell-based, JC-1 fluorescence, 3T3-L1 adipocytes, 24 h, 100 nL compound, profiling panel (AID 1168). Note: test concentration not given here. As to conditions: JC-1 mitochondrial fluorescence, higher = more signal, called active from +8 up or from −8 down.
Assay [18] in a line: JC-1 mitochondrial signal, unstimulated myeloma cells – cell-based, JC-1 fluorescence, RPMI8226, 24 h, 100 nL compound, profiling panel (AID 1169). Note: test concentration not given here. The conditions noted are these: JC-1 mitochondrial potential fluorescence, higher = more signal.
Assay [19] is described as follows: JC-1 mitochondrial signal, unstimulated MM1S myeloma – cell-based, JC-1 fluorescence, 24 h, 100 nL compound, profiling panel (AID 1170). Note: test concentration not given here. As to conditions: MM1S mitochondrial potential, higher = more signal.
Assay [20] in a line: resazurin metabolic signal in A549 cells – cell-based, resazurin fluorescence, 24 h, PK04 Diversity Set, profiling panel (AID 1171). Note: test concentration not given here. As to conditions: A549 viability, higher = more signal, called active from +8 up or from −8 down.

NADPH oxidase 2 (Homo sapiens), sequence (P04839 whole entry, looked up): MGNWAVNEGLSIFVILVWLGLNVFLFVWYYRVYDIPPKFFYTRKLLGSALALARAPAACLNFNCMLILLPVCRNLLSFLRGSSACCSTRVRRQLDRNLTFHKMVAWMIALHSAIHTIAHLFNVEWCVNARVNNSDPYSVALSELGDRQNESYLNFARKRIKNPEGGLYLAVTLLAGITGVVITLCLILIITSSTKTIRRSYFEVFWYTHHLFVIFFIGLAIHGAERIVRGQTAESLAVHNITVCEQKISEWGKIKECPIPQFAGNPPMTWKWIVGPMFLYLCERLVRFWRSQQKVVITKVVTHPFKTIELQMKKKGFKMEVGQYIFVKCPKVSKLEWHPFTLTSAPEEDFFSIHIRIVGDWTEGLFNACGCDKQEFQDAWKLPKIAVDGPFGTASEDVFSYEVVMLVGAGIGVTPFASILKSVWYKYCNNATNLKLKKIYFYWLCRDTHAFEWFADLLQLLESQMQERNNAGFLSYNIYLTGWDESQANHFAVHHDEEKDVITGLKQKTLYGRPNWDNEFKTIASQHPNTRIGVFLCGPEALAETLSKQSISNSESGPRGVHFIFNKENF
NADPH oxidase 4 (Homo sapiens), sequence (Q9NPH5 whole entry, looked up): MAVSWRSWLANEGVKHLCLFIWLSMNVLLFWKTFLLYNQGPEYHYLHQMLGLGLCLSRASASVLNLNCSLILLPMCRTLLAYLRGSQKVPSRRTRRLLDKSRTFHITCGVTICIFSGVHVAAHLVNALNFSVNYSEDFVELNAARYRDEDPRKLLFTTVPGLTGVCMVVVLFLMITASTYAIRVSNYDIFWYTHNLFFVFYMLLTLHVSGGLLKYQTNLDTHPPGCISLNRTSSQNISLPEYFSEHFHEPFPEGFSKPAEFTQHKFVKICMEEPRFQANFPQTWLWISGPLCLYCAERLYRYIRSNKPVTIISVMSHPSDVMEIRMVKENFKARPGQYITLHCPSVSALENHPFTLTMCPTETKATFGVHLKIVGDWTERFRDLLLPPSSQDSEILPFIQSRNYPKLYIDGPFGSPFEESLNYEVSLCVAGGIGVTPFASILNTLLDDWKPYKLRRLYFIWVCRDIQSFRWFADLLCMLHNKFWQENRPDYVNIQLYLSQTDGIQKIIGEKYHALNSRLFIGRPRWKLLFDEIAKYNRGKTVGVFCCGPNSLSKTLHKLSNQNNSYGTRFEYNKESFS

Turning to `COC(=O)CC=C[C@@H](C)[C@@H](C=NO[C@H](C)c1cn([C@@H]2COC[C@H]2O)nn1)NS(=O)(=O)c1ccc(C)cc1`, the z-score in assay [1] is 0.876 (inactive); in assay [3] it was 1.43 (inactive); in [4] it was 0.269 (inactive); in assay [5] it was 0.785 (inactive); in assay [6], 0.465 (inactive); in [7] it was 0.459. The z-score in assay [8] is -0.283 (inactive); in assay [9], 0.891 (inactive); in [10] it was 0.309; in assay [11], 0.802; in assay [12] it was -0.628; in assay [13], 1.16. Moreover, the z-score is 0.111 in [14]; 0.188 in assay [15]; -0.156 in [16]; 0.766 (inactive) in assay [17]; 0.556 in assay [18]; -1.25 in assay [19]. The z-score in assay [20] was -1.14 (inactive). This compound returned a composite z-score in assay [2] of -0.274.
In the case of `CCOC(=O)[C@H](CC(C)C)NC(=O)CCC1CC(OC(=O)NCc2cccc3ccccc23)CC2(CCCC(COC(=O)NCc3cccc(C(F)(F)F)c3)O2)O1` (stereo not given in full), the z-score in [1] was 0.366 (inactive); in assay [3] it was -0.406 (inactive); in [4] it was -0.0787 (inactive); in assay [5], 0.976 (inactive); in assay [6], 0.613 (inactive); in assay [7] it was 0.273. Further, the z-score is 0.176 (inactive) in assay [8]; 0.794 (inactive) in assay [9]; 0.259 in assay [10]; -0.442 in assay [11]; -0.302 in assay [12]; 0.8 in assay [13]. In addition, the z-score in assay [14] was 0.484; in assay [15], 0.38; in assay [16] it was 0.936; in assay [17], 0.346 (inactive); in [18], 0.0118; in [19] it was -0.851. In addition, in assay [20], the z-score is -0.75 (inactive). Further, the composite z-score in [2] is -0.144.
In the case of `O=C1C[C@@H](O)[C@@H](O)[C@@H]2[C@@H]3C(=O)N(Cc4ccccc4)C(=O)[C@@H]3CC[C@@H]12`, the z-score in assay [1] was -0.861 (inactive); in [3] it was -0.0483 (inactive); in assay [4], 0.141 (inactive); in assay [5], 0.0313 (inactive); in assay [6], -0.014 (inactive); in [7], -0.224. Also, the z-score in assay [8] was 1.04 (inactive); in assay [9] it was 0.286 (inactive); in [10] it was -0.0644; in assay [11], 0.249; in [12] it was -0.118; in [13] it was 0.208. Further, the z-score in [14] was 0.0158; in [15], -0.499; in assay [16], -0.229; in assay [17], 0.377 (inactive); in assay [18] it was 0.139; in assay [19] it was 0.431. For the same compound, the z-score in assay [20] is 1.11 (inactive). Further, in assay [2], the composite z-score is -0.0559.
`COc1ccc(O[C@H]2C=C[C@@H](c3ccccc3)O[C@@H]2CON=C(C)CCC(=O)OC[C@H]2O[C@H](c3ccccc3)C=C[C@@H]2Oc2ccc(OC)cc2)cc1`: the z-score in [1] was 0.274 (inactive); in [3], 0.99 (inactive); in assay [4], 0.328 (inactive); in [5], 0.104 (inactive); in assay [6] it was 0.464 (inactive); in assay [7], -0.661. Besides, the z-score was -0.2 (inactive) in assay [8]; 0.988 (inactive) in assay [9]; -0.925 in assay [10]; -0.094 in assay [11]; -0.603 in assay [12]; -0.144 in [13]. Also, the z-score in [14] was -1.44; in assay [15], -0.31; in assay [16] it was 1.08; in assay [17], 0.244 (inactive); in assay [18], 0.534; in assay [19], -0.492. The z-score in assay [20] was 0.305 (inactive). Further, the composite z-score in [2] was 0.64.
For the compound `COC(=O)CC=C[C@@H](C)[C@@H](C=NOC(C)CN1CCCc2nc(C)c(C)cc21)OC` (stereo not given in full), the z-score is -0.4 (inactive) in [1]; 0.378 (inactive) in assay [3]; 0.633 (inactive) in assay [4]; -0.17 (inactive) in assay [5]; 0.538 (inactive) in assay [6]; -0.77 in assay [7]. Besides, the z-score is -0.0618 (inactive) in [8]; -0.14 (inactive) in assay [9]; 0.372 in assay [10]; 0.756 in assay [11]; -0.274 in [12]; 0.125 in [13]. Further, the z-score in assay [14] was 0.0457; in [15], 0.142; in assay [16], -0.16; in [17], 0.111 (inactive); in assay [18], -0.194; in assay [19] it was -0.259. For the same compound, the z-score in [20] is -0.399 (inactive). The same compound returned a composite z-score in assay [2] of -0.202.
Turning to `CCOC(=O)[C@H](CC(C)C)NC(=O)CCC1CC(OC(=O)NCCc2ccc(F)cc2)CC2(CCCC(COC(=O)NCCC(C)C)O2)O1` (stereo not given in full), the z-score in assay [1] was -1.14 (inactive); in assay [3], 6.28 (inactive); in [4] it was 0.267 (inactive); in [5], 0.0542 (inactive); in assay [6], 0.0517 (inactive); in assay [7] it was -0.326. Further, the z-score in assay [8] was 1.26 (inactive); in assay [9] it was -1.27 (inactive); in assay [10], -0.8; in [11], -0.646; in assay [12], 0.174; in [13], 0.0995. Further, the z-score was 0.773 in [14]; -0.479 in [15]; -0.488 in [16]; 0.152 (inactive) in [17]; 0.248 in assay [18]; -0.00687 in [19]. Further, the z-score in assay [20] was 0.0692 (inactive). Further, in [2], the composite z-score stood at 0.0451.
As to `COc1cccc([C@@H]2Oc3ccc(OC)cc3C(=O)[C@H]2O)c1`, the z-score is -0.542 (inactive) in assay [1]; 4.92 (inactive) in assay [3]; -0.384 (inactive) in [4]; 1.13 (inactive) in assay [5]; -1.28 (inactive) in assay [6]; 2.08 in assay [7]. Also, the z-score in [8] was -2.25 (inactive); in assay [9], -1.51 (inactive); in assay [10], -1.77; in assay [11], 0.0549; in [12], 0.856; in assay [13], -2.24. For the same compound, the z-score in assay [14] is -2.89; in assay [15], -2.25; in assay [16], -2.31; in [17], -0.0174 (inactive); in assay [18], 1.04; in assay [19] it was -0.27. The z-score in assay [20] is -0.214 (inactive). Moreover, the composite z-score in assay [2] is -0.101.
On to `CCOC(=O)[C@H](CC(C)C)NC(=O)CCC1CC(OC(=O)NCc2ccc3c(c2)OCO3)CC2(CCCC(COC(=O)NCc3cccc(C(F)(F)F)c3)O2)O1` (stereo not given in full), for which the z-score in assay [1] is -0.457 (inactive); in assay [3], 1.73 (inactive); in assay [4], 0.182 (inactive); in assay [5], 0.286 (inactive); in assay [6], 0.297 (inactive); in assay [7], 0.427. Further, the z-score in [8] is 1.46 (inactive); in assay [9], 0.179 (inactive); in assay [10] it was 1.2; in [11] it was 0.112; in assay [12] it was 0.214; in [13], -0.503. Further, the z-score in [14] is 0.0777; in assay [15], -3.36; in assay [16], 1.85; in assay [17], -0.176 (inactive); in assay [18], 0.525; in assay [19] it was -0.412. In addition, in assay [20], the z-score was -0.175 (inactive). The compound further came in with a composite z-score in assay [2] of 0.125.
